Data taken from paper PMC12751014, “Non-Catalytic Inhibitors of the p38/MK2 Interface: Repurposing Approved Drugs to Target Neuroinflammation in Alzheimer’s Disease” (Journal of Medicinal Chemistry, 2025).
The whole screen tested about 1,900 compounds, of which about 50 (3%) showed an effect of 50% or more. Many of the other results were omitted from the sample, so strong results are more common in it than they were.

These compounds were tested against p38/MK2 protein–protein interaction (VF-p38α / GST-MK2) (Homo sapiens, UniProt Q16539) (assay: primary screen, percent of control activity; higher = less effect of the substance).
Chain of p38/MK2 protein–protein interaction (VF-p38α / GST-MK2) (Q16539 2-360 limits assumed): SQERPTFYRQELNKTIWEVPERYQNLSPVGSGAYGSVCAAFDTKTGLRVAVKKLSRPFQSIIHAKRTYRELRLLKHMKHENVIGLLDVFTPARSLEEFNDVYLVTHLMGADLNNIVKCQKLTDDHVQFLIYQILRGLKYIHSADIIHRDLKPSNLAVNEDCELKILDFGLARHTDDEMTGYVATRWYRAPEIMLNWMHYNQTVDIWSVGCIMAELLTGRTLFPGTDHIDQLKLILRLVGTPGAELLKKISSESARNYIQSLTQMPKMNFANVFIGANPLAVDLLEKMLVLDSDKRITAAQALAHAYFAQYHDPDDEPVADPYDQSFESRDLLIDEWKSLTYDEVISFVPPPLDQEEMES
Set-up: species or system HEK293T cell lysate transfected with VF-p38α and GST-MK2; unclear (methods say 'quintuplet replicates')
Protocol: The TR-FRET assay was conducted in a 1536-well plate (Corning, catalog no. 3724) with HEK293T cell lysate transfected with VF-p38α and GST-MK2. Cell-lysate concentration was optimized with a titration experiment. Anti-Flag-Tb and anti-GST-d2 antibodies (Revvity, catalog no. 61FGBTLB) were used to couple p38α and MK2, respectively. A multiple-drop Combi dispenser (Thermo Scientific) combined reaction mixtures in quintuplet replicates. The TR-FRET signals were measured using a BMG Labtech PHERAstar FSX plate reader and normalized to the percent of DMSO control.

Compound | Pct of control [%]
O=C1c2c(O)cc(O)cc2O[C@H](c2cc(O)c(O)c(O)c2)[C@H]1O | 71.3
COC1C=CC=C(C)C(=O)NC2=CC(=O)C(NCCN(C)C)=C(CC(C)CC(OC)C(O)C(C)C=C(C)C1OC(N)=O)C2=O.Cl (stereo not drawn) | 96.9
CC(C)NC[C@H](O)COc1ccc(CCOCC2CC2)cc1.Cl [S4085] | 94.4
COc1ccc(-c2cnc3c(-c4cccc5ncccc45)cnn3c2)cc1 | 23.2
C=C1c2cccc(O)c2C(O)=C2C(=O)C3(O)C(O)=C(C(N)=O)C(=O)C(N(C)C)C3C(O)C12.Cl (stereo not drawn) | 52.5
O=C(c1ccccc1)c1ccc2n1CCC2C(=O)O (stereo not drawn) | 97.5
O=C1NC(=O)C(=Cc2ccc3nccc(-c4ccncc4)c3c2)S1 | 126
Cl.NC1CC1c1ccccc1 (stereo not drawn) | 91.7
Nc1nccc(Oc2ccc(NC(=O)c3c[nH]cc(-c4ccc(F)cc4)c3=O)cc2F)c1Cl | 73.2
CC(=O)O.Cc1cc2c(C(C)C)c(O)c(O)c(C=O)c2c(O)c1-c1c(C)cc2c(C(C)C)c(O)c(O)c(C=O)c2c1O [S2303] | 26.8
CS(=O)(=O)CCNCc1ccc(-c2ccc3ncnc(Nc4ccc(OCc5cccc(F)c5)c(Cl)c4)c3c2)o1 | 88.1
NC(=O)N1c2ccccc2C=Cc2ccccc21 | 93.5
CNCC(O)c1ccc(O)c(O)c1.O=C(O)C(O)C(O)C(=O)O (stereo not drawn) | 92.6
CS(=O)(=O)c1ccc(C2=C(c3ccccc3)C(=O)OC2)cc1 | 26.5
CC1OC(Oc2c(-c3cc(O)c(O)c(O)c3)oc3cc(O)cc(O)c3c2=O)C(O)C(O)C1O (stereo not drawn) | 74
OCc1c[nH]c2ccccc12 | 76.2
CCOc1nc2cccc(C(=O)O)c2n1Cc1ccc(-c2ccccc2-c2nn[nH]n2)cc1 | 95
CC(COc1ccccc1)N(CCCl)Cc1ccccc1.Cl (stereo not drawn) | 85.4
C=C(c1ccc(C(=O)O)cc1)c1cc2c(cc1C)C(C)(C)CCC2(C)C | 25.7
CN(C)CCCN1c2ccccc2Sc2ccc(C(F)(F)F)cc21.Cl | 95.7
Cl.Cn1c(CCCC(=O)O)nc2cc(N(CCCl)CCCl)ccc21 | 99.1
CC(C)(C)NC[C@H](O)COc1nsnc1N1CCOCC1.O=C(O)C=CC(=O)O | 94.2
COC(=O)C1=CO[C@@H](O[C@@H]2O[C@H](CO)[C@@H](O)[C@H](O)[C@H]2O)[C@@H]2C(CO)=CC[C@H]12 | 90.4
Cc1ccc(Nc2nccc(N(C)c3ccc4c(C)n(C)nc4c3)n2)cc1S(N)(=O)=O | 84.3

Compound | Pct of control [%]
O.O=c1c(O)c(-c2ccc(O)cc2O)oc2cc(O)cc(O)c12 | 27
CC1C=CC=CCCC=CC=CC=CC=CC(OC2OC(C)C(O)C(N)C2O)CC2OC(O)(CC(O)C(O)CCC(O)CC(O)CC(O)CC(=O)OC(C)C(C)C1O)CC(O)C2C(=O)O (stereo not drawn) | 94.3
CC(C)c1onc(-c2c(Cl)cccc2Cl)c1COc1ccc(C=Cc2cccc(C(=O)O)c2)c(Cl)c1 | 16.5
CC(C)(C)c1cc(C(C)(C)C)c(NC(=O)c2c[nH]c3ccccc3c2=O)cc1O | 111
Cc1cc(O)c2c(c1)C(=O)c1cccc(O)c1C2=O | 94
c1ccc(CNc2nc(NCc3ccccc3)c3ccccc3n2)cc1 | 74.5
COC(=O)Nc1nc2ccc(Sc3ccccc3)cc2[nH]1 | 96.8
CC1(C)CCC(C)(C)c2cc(NC(=O)c3ccc(C(=O)O)cc3)ccc21 | 92.2
CCCNC(C)C(=O)Nc1c(C)csc1C(=O)OC.Cl (stereo not drawn) | 99.8
COc1ccc(-c2ccc3ncc4c(c3c2)n(-c2ccc(N3CCNCC3)c(C(F)(F)F)c2)c(=O)n4C)cn1.O=C(O)C=CC(=O)O | 45
CC(=O)O.Cc1cc2c(C(C)C)c(O)c(O)c(C=O)c2c(O)c1-c1c(C)cc2c(C(C)C)c(O)c(O)c(C=O)c2c1O [S2812] | 29.9
CCOc1ccccc1-n1c(C(C)N2CCN(C(=O)COc3ccc(Cl)cc3)CC2)nc2ccccc2c1=O (stereo not drawn) | 100
CNC(=O)c1cc(Oc2ccc(NC(=O)Nc3ccc(Cl)c(C(F)(F)F)c3)cc2)ccn1.Cc1ccc(S(=O)(=O)O)cc1 | 69.1
COc1cc2nccc(Oc3ccc(NC(=O)C4(C(=O)Nc5ccc(F)cc5)CC4)cc3)c2cc1OC.O=C(O)CC(O)C(=O)O | 72.9
Cc1ccccc1-n1c(Cn2ncc3c(N)ncnc32)nc2cccc(C)c2c1=O | 93.1
COC(=O)C1=C(C)NC(C)=C(C(=O)OCCN2CCN(C(c3ccccc3)c3ccccc3)CC2)C1c1cccc([N+](=O)[O-])c1 (stereo not drawn) | 121
O=C1CC(=O)c2c(Cl)c(Cl)c(Cl)c(Cl)c21 | 32.6
Cc1nc(NC(=O)N2CCCC2C(N)=O)sc1-c1ccnc(C(C)(C)C(F)(F)F)c1 (stereo not drawn) | 108
Cc1cc2c(cc1S(N)(=O)=O)S(=O)(=O)CCC2 | 94.1
CC(=O)O.CC(=O)O.CCC(C)CC(C)CCCCCCCCC(=O)NC1CC(O)C(NCCN)NC(=O)C2C(O)CCN2C(=O)C(C(O)CCN)NC(=O)C(C(O)C(O)c2ccc(O)cc2)NC(=O)C2CC(O)CN2C(=O)C(C(C)O)NC1=O (stereo not drawn) | 114
Cc1ccc(-n2sc(=O)n(Cc3ccc(F)cc3)c2=O)cc1 | 114
COc1ccc(-c2nc3ccc(C4=NNC(=O)CC4C)cc3[nH]2)cc1 (stereo not drawn) | 74.1
CC(C)c1cc(C(C)C)c(CC(=O)NS(=O)(=O)Oc2c(C(C)C)cccc2C(C)C)c(C(C)C)c1 | 36.9
CCCCCCNC(=O)n1cc(F)c(=O)[nH]c1=O | 110
